Assay [1] concerns the target guinea pig Sigma Receptor, Non-selective Binding, SIGMAR1 (gene 100135589) (UniProt Q60492). Briefly: NVS_OR_gSIGMA_NonSelective: NovaScreen (NVS) Nuclear Receptor Binding Assay for guinea pig Sigma Receptor, Non-selective Binding (AID 2283367). The method, boiled down:
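Membranes from guinea pig brain incubated with radioligand and test chemical for 1 h, then filtered and scintillation-counted. Duplicate primary testing at 25 uM, with concentration-series follow-up for actives.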

The target of assay [2] is Estrogen receptor (Homo sapiens) (UniProt P03372). Briefly: OT_ERa_GFPERaERE_0480: Odyssey Thera (OT) 8-hour HeLa Transcription Induction Assay for Estrogen Receptor (AID 2283381; active means hit-call score of the fitted dose curve at least 0.9, where 1 is the maximum; inactive means score below 0.9). The method, boiled down: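 Human cervical HeLa cells were treated for 8 hours, after which ERE-driven GFP induction was measured by fluorescence microscopy; increases over DMSO baseline defined activity.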
Chain of Estrogen receptor (Homo sapiens) (P03372 whole entry, looked up): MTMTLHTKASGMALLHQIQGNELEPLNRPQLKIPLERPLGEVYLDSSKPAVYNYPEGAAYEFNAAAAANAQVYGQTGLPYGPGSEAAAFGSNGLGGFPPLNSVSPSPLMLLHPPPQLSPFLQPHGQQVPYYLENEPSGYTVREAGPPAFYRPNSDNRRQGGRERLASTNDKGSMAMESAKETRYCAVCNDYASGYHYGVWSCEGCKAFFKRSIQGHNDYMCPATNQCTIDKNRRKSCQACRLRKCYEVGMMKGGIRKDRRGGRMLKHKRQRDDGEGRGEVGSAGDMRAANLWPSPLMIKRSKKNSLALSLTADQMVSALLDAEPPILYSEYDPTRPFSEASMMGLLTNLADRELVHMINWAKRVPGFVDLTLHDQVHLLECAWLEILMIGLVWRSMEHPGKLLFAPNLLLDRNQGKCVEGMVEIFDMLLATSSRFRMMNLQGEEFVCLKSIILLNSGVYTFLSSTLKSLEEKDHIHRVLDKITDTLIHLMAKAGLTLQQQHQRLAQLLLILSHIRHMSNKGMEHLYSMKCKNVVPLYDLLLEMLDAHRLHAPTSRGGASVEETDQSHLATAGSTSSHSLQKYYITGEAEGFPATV

Assay [3] has the same target. Briefly: OT_ERa_GFPERaERE_0120: Odyssey Thera (OT) 2-hour HeLa Transcription Induction Assay for Estrogen Receptor (AID 2283382). The method, boiled down: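 Cells (human cervical HeLa) receive compound, incubate 2 hours, then are imaged for fluorescent reporter induction. Images are quantified by high content analysis, and activity is fitted as gain of signal against DMSO.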

The target of assay [4] is Retinoic acid receptor RXR-alpha (Homo sapiens) (UniProt P19793). Briefly: OT_NURR1_NURR1RXRa_0480: Odyssey Thera (OT) 8-hour HEK293T Protein Complementation Assay for Nurr1/retinoid X receptor (RXR) (AID 2283385). The method, boiled down:
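Interaction of bait and prey reconstitutes a functional reporter, whose fluorescence was measured in HEK293T cells dosed with compound for 8 hours. Signal gain relative to DMSO defined the single endpoint.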

For assay [5] the target is unchanged. Briefly: OT_NURR1_NURR1RXRa_1440: Odyssey Thera (OT) 24-hour HEK293T Protein Complementation Assay for Nurr1/retinoid X receptor (RXR) (AID 2283386). The method, boiled down:
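Steps: fragment-tagged Nurr1 and RXRα expressed in HEK293T; compounds added; after 24 h, complemented reporter quantified by fluorescence intensity; signal increase over DMSO fitted as the single endpoint.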

The target of assay [6] is Peroxisome proliferator-activated receptor gamma (Homo sapiens) (UniProt P37231). Briefly: OT_PPARg_PPARgSRC1_0480: Odyssey Thera (OT) 8-hour Protein-Complementation Assay for Peroxisome Proliferator-activated Receptor Gamma / SRC-1 Co-activator (AID 2283387).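 Further: nuclear to cytoplasmic split Venus YFP fluorescence ratio reporting PPARg SRC-1 interaction.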 The method, boiled down:
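Split-YFP (IFP1/IFP2) PPARg/SRC-1 reporter, HEK293T, 37 °C, 5% CO2; 8 h compound; formaldehyde fix + Draq5; high-content imaging, N/C ratio, ≥350 cells/image, positive direction vs DMSO.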

Assay [7] addresses Bile acid receptor (Homo sapiens) (UniProt Q96RI1). Briefly: OT_FXR_FXRSRC1_0480: Odyssey Thera (OT) 8-hour HEK293T Protein-Complementation Assay for Farnesoid X receptor/SRC-1 Co-activator (AID 2283383). The method, boiled down:
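PCA, HEK293T, 8 h compound exposure; FXR–SRC-1 binding reconstitutes split reporter; fluorescence intensity; positive-direction fit vs DMSO.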

Assay [8] shares this target. Briefly: OT_FXR_FXRSRC1_1440: Odyssey Thera (OT) 24-hour HEK293T Protein-Complementation Assay for Farnesoid X receptor/SRC-1 Co-activator (AID 2283384). The method, boiled down:
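Measures ligand-driven FXR–SRC-1 co-activator recruitment in HEK293T via fragment complementation, fluorescence intensity at 24 h. DMSO served as negative control and baseline for gain-of-signal fitting.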

For assay [9], the target named is mouse Estrogen Receptor alpha (Era), Esr1 (gene 13982) (UniProt P19785). Briefly: NVS_NR_mERa: NovaScreen (NVS) Nuclear Receptor Binding Assay for mouse Estrogen Receptor alpha (Era) (AID 2283378).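 Further: hit means loss of bound radioligand signal relative to DMSO.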 The method, boiled down:
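Filter scintillation counts of bound radioligand, measured 18 h post-dose, gave the readout; decreased signal relative to DMSO controls indicated displacement from mouse Era. Primary screen ran in duplicate at 25 uM; active chemicals were retested across concentrations.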

The target of assay [10] is Agonist Androgen Response Element (ARE), AR (gene 367) (UniProt P10275). Briefly: OT_AR_ARELUC_AG_1440: Odyssey Thera (OT) 24-hour CHO-K1 Luciferase Assay for Agonist Androgen Response Element (ARE) (AID 2283379). The method, boiled down: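 Gain-of-signal reporter endpoint: cells (CHO-K1, hamster) are treated 24 h, luciferin/ATP reagent added, and luminescence compared with DMSO baseline.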
Chain of Agonist Androgen Response Element (ARE), AR (gene 367) (P10275 whole entry, looked up): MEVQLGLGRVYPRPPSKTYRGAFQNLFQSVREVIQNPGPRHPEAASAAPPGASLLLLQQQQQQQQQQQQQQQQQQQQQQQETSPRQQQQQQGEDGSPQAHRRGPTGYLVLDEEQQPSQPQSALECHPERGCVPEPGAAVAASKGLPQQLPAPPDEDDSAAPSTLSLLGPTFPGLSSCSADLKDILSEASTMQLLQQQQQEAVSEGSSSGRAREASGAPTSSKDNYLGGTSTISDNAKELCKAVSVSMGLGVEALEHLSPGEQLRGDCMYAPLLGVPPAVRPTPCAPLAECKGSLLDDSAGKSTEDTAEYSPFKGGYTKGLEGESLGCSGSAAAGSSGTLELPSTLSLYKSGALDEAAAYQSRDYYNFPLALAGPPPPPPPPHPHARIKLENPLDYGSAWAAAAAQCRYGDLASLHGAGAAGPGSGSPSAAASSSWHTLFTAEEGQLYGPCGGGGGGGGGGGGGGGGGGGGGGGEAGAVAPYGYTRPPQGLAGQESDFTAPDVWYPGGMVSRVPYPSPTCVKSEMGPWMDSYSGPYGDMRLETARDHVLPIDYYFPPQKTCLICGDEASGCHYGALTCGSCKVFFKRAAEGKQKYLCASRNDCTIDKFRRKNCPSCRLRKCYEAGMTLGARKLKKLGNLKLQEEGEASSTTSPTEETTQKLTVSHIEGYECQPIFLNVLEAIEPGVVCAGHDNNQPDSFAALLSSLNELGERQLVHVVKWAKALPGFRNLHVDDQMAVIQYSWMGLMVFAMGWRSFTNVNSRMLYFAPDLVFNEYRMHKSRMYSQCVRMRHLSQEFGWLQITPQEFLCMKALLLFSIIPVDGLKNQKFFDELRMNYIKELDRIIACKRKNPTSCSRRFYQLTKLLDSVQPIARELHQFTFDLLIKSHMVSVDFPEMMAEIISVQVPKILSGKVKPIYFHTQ

Assay [11] has as its target Estrogen receptor beta (Homo sapiens) (UniProt Q92731). Briefly: OT_ER_ERbERb_1440: Odyssey Thera (OT) 24-hour HEK293T Protein-Complementation Assay for Estrogen Receptor-beta/-beta Homodimer (AID 2283380).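 Further: scored as signal increase over DMSO baseline for both agonists and antagonists.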 The method, boiled down:
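HEK293T cells stably expressing ER beta LBD (aa 310-547) homodimer fragment-complementation reporter, dosed 24 h. Cells formaldehyde-fixed, Draq5-stained; gain in nuclear (agonist) or nuclear plus cytoplasmic (antagonist) fluorescence versus DMSO read by laser scanning cytometry.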

The target of assay [12] is human Norepinephrine Transporter (NET), SLC6A2 (gene 6530) (UniProt P23975). Briefly: NVS_TR_hNET: NovaScreen (NVS) Transporter Assay for human Norepinephrine Transporter (NET) (AID 2283377).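 Further: cell-free membrane protein extracted from CHO cells expressing human NET.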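 On AC50: displacement of radioligand from human NET seen as loss of scintillation signal.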 The method, boiled down: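 CHO cell extracts expressing the transporter; tritiated or iodinated tracer displaced competitively; filtration plus scintillation readout at 1 h. Single-point duplicates at 25 uM, concentration series for follow-up; activity = signal drop relative to DMSO.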
Chain of human Norepinephrine Transporter (NET), SLC6A2 (gene 6530) (P23975 whole entry, looked up): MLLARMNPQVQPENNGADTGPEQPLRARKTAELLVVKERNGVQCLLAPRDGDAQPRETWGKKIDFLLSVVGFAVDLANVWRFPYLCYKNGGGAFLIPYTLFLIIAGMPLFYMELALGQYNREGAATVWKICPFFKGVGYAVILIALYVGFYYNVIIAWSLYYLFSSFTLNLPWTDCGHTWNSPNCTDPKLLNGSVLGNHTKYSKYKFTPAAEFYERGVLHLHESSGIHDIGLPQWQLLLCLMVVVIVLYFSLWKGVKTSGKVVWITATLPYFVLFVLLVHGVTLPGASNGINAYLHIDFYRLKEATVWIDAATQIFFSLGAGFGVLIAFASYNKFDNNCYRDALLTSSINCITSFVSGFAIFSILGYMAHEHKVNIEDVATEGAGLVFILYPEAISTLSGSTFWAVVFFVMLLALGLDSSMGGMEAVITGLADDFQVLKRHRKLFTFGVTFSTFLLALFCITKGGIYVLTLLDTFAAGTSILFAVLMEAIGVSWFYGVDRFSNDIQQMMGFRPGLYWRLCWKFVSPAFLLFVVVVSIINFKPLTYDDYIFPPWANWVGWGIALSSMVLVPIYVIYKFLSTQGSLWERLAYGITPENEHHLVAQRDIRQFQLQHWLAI

Assay [13] concerns the target rat Serotonin Transporter (SERT), Slc6a4 (gene 25553) (UniProt P31652). Briefly: NVS_TR_rSERT: NovaScreen (NVS) Transporter Assay for rat Serotonin Transporter (SERT) (AID 2283375). The method, boiled down: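 Radioligand displacement, filter scintillation readout; rat forebrain membrane prep, 1 h post-dose. Single-conc 25 uM duplicate screen, then concentration-response on actives. Loss of signal vs DMSO baseline.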

For assay [14], the target named is human Dopamine Transporter (DAT), SLC6A3 (gene 6531) (UniProt Q01959). Briefly: NVS_TR_hDAT: NovaScreen (NVS) Transporter Assay for human Dopamine Transporter (DAT) (AID 2283374).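 Further: activity means loss of bound radioligand signal relative to DMSO.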 The method, boiled down: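 hDAT membranes + tritiated/iodinated radioligand, competitive displacement; 1 h; filter scintillation readout. Single conc 25 uM (duplicate), then conc-response for actives. DMSO = negative control.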

The target in assay [15] is Norway rat Vesicular Monoamine Transporter (VMAT2), neurotransmitter transporter, Slc18a2 (gene 25549) (UniProt Q01827). Briefly: NVS_TR_rVMAT2: NovaScreen (NVS) Transporter Assay for Norway rat Vesicular Monoamine Transporter (VMAT2), neurotransmitter transporter (AID 2283376).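 Further: actives lower the bound radioligand signal below the DMSO level.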 The method, boiled down:
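Filter-based scintillation counting of radioligand bound to rat forebrain-derived VMAT2 protein, cell-free, 1 h post-dose. Signal loss relative to DMSO control scored; single-concentration duplicate screen (25 uM) followed by concentration-response testing of actives.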

These results are taken from PubChem BioAssay (EPA / NIEHS).

“And” between values parts separate entries of the source, which are not always exact repeats. Identical values can stand only once. Records with an inconclusive call do not appear. A structure can be active in one record and inactive in another. The source made the active and inactive calls. How the source made its calls, unless noted: active means hit-call score of the fitted dose curve at least 0.9, where 1 is the maximum; inconclusive means response in the unintended direction; inactive means score below 0.9.

As usually defined, the AC50 is the concentration giving half of the maximal activity seen.

Chain of Estrogen receptor beta (Homo sapiens) (Q92731 whole entry, looked up, the tested form may be a part): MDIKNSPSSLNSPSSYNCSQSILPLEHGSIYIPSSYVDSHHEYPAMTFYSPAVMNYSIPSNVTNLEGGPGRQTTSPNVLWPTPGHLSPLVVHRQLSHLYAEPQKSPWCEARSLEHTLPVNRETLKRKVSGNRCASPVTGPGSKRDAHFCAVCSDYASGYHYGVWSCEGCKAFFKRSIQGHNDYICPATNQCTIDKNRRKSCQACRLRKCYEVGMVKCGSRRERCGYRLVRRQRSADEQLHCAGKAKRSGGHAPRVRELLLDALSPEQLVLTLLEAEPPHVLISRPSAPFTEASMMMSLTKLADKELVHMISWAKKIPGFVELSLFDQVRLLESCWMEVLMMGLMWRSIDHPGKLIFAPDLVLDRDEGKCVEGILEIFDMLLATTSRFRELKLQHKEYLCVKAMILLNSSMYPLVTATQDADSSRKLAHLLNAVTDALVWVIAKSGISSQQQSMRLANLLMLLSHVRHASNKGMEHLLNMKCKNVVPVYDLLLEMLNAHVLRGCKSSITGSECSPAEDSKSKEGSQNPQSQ
Chain of Retinoic acid receptor RXR-alpha (Homo sapiens) (P19793 whole entry, looked up): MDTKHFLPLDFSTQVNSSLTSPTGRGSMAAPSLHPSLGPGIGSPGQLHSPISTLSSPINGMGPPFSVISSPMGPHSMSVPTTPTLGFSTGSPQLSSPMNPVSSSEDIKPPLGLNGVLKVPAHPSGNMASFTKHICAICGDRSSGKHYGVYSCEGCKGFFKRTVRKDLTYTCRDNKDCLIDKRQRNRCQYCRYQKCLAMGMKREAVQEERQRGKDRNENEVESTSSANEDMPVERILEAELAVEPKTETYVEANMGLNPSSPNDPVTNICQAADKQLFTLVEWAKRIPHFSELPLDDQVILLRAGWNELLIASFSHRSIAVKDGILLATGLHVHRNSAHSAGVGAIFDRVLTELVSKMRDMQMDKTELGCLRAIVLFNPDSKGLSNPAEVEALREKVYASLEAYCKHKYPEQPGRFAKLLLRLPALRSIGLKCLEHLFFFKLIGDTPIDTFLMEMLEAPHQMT
Chain of mouse Estrogen Receptor alpha (Era), Esr1 (gene 13982) (P19785 whole entry, looked up): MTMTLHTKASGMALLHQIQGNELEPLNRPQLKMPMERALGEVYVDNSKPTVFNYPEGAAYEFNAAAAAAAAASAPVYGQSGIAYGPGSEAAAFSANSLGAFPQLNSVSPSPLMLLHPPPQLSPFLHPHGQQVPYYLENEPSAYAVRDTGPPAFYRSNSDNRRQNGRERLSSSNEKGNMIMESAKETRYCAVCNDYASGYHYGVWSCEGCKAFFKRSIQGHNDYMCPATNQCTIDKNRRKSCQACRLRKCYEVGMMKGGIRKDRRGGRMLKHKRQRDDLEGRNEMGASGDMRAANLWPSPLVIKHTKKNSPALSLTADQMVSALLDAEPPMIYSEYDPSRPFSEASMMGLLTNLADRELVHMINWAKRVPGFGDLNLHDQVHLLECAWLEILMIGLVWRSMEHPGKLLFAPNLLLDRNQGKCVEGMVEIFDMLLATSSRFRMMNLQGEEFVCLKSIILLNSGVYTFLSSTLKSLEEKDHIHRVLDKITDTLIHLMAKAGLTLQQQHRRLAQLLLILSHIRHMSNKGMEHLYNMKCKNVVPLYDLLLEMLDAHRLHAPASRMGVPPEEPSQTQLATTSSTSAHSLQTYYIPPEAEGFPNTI
Chain of Peroxisome proliferator-activated receptor gamma (Homo sapiens) (P37231 whole entry, looked up): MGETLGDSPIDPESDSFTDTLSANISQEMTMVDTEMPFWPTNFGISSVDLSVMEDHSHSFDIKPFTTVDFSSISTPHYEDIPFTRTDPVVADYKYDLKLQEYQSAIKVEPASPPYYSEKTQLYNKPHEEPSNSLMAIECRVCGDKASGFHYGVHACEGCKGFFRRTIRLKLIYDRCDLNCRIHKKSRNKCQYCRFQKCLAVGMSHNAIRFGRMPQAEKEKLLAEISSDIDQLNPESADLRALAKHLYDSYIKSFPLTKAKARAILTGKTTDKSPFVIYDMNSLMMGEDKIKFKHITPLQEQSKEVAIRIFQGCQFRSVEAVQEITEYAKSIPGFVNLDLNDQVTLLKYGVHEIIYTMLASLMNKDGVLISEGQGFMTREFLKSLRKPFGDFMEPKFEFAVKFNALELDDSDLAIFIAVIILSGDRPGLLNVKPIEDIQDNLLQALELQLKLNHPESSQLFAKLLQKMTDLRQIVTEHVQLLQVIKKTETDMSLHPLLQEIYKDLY
Chain of Bile acid receptor (Homo sapiens) (Q96RI1 whole entry, looked up): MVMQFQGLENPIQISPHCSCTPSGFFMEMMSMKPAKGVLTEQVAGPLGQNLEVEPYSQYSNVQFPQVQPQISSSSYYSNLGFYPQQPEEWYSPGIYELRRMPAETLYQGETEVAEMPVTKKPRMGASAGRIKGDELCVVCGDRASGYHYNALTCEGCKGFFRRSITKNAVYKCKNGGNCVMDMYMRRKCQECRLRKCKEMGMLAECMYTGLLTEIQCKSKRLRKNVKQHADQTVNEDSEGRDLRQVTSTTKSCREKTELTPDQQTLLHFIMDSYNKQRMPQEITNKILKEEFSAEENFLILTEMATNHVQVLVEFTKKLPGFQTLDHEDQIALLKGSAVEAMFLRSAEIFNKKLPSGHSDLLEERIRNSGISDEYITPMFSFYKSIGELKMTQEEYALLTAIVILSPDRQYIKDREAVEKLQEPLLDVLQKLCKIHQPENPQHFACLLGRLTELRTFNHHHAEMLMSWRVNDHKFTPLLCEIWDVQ
Chain of guinea pig Sigma Receptor, Non-selective Binding, SIGMAR1 (gene 100135589) (Q60492 whole entry, looked up): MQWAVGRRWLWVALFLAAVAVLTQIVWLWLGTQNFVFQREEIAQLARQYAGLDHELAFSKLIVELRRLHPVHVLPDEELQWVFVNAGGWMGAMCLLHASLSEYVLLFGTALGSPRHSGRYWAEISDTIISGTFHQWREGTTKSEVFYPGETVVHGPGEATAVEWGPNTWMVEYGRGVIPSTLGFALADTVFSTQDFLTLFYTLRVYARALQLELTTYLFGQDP

As for `COS(=O)(=O)OC`, the compound was called inactive in [1], in assay [2], in assay [3], in assay [4], in assay [5] and in assay [6].

For the compound `Clc1ccc(C(Cl)(Cl)Cl)cc1`, the compound was classed as inactive in assay [2], in [3], in [7], in assay [8], in [4] and in [5]. Moreover, the call in [6] was inactive.

For the compound `CCSC(=O)N(CC)C1CCCCC1`, the result in assay [2], in assay [3], in assay [7], in assay [8], in [4] and in assay [6] was inactive.

As for `CC(C)(O)C(=O)Nc1ccc([N+](=O)[O-])c(C(F)(F)F)c1`, in [9], the AC50 is 2.7 µM (active). Moreover, the compound was called inactive in assay [9], in assay [10], in assay [11], in assay [2], in [3] and in assay [4]. Also, the call in assay [5] was inactive.

Take `O=C(O)C(F)(F)C(F)(F)C(F)(F)C(F)(F)C(F)(F)F`: the outcome in assay [11], in assay [2], in assay [3], in assay [4], in [5] and in assay [6] was inactive.

For `Clc1ccc(C(c2ccccc2Cl)C(Cl)(Cl)Cl)cc1` (configuration not stated), the AC50 is 0.0517 µM (active) in assay [9]; 2.14 µM (active) and 2.1 µM (active) and 2.35 µM (active) in assay [11]; 54.9 µM (active) and 58.4 µM (active) and 63.9 µM (active) in assay [4]; 59.9 µM (active) in [5]. The result in [9], in [5] and in [6] was inactive.

`CN(C)CCO`: the call in assay [11], in assay [2], in [3], in [4], in assay [5] and in [6] was inactive.

In the case of `N#Cc1ccc(N(CC(N)=O)CC(F)(F)F)cc1C(F)(F)F`, the outcome in assay [11], in [2], in [3], in [7] and in assay [6] was inactive.

Consider `OCC(O)CO`, for which the compound was called inactive in [11], in assay [2], in assay [3], in assay [7], in assay [8] and in assay [4]. In addition, the compound was called inactive in assay [5] and in [6].

Take `c1ccc(-c2ccccc2)cc1`: the outcome in [12], in [11], in assay [2], in [3], in [7] and in assay [5] was inactive. The result in assay [6] was inactive.

In the case of `CCNc1nc(NC(C)C)nc(SC)n1`, the compound was called inactive in assay [10], in [11], in assay [5] and in [6].

Turning to `O=S(=O)(O)C(F)(F)C(F)(F)C(F)(F)C(F)(F)F`, the compound was classed as inactive in [11], in [2], in assay [3], in assay [4], in assay [5] and in assay [6].

For the compound `O=C(N[C@H]1CN2CCC1CC2)c1cc2ccoc2cn1`, the results for the concentration at half-maximal activity (AC50) in assay [13] and in assay [10] were 12.1 µM (active) and 71.8 µM (active), respectively. The compound was classed as inactive in assay [11], in assay [2], in [3], in assay [4], in [5] and in assay [6].

`Sc1ccccc1`: the compound was classed as inactive in assay [2] and in [3].

For the compound `Cc1ccc(O)c(C)c1`, the AC50 in [12] is 11.5 µM (active). In addition, the result in assay [11], in assay [2], in [3], in assay [4], in assay [5] and in assay [6] was inactive.

As to `ClC(Cl)=C(c1ccc(Cl)cc1)c1ccc(Cl)cc1`, the result in [14], in assay [15], in assay [9], in assay [2], in [3] and in assay [5] was inactive. Moreover, the compound was called inactive in assay [6]. Also, the AC50 in assay [3] is 11.8 µM (active); in assay [7], 85 µM (active) and 83.5 µM (active) and 85.1 µM (active); in assay [8] it was 93 µM (active) and 84.9 µM (active) and 88.2 µM (active); in assay [4], 78.3 µM (active) [middle of 4 runs]; in [5], 79.2 µM (active) and 79.5 µM (active) and 80 µM (active).

`CC#Cc1cc(C)nc(Nc2ccccc2)n1`: the compound was classed as inactive in assay [12], in assay [11], in assay [2], in [3], in [4] and in assay [5]. In [6], the compound was called inactive.
